Experimental data from PubChem BioAssay (NCI).
The panel holds about 79,000 compounds, 15% with a hit somewhere; the sample as a whole holds those more often. Activity calls are given as the source filed them. No stated cut-off is given here; in the data, active means growth inhibition above about 70%; inactive means the rest.

Experiment: NCI Yeast Anticancer Drug Screen. Data for the rad18 strain (AID 177)
Conditions: S. cerevisiae rad18 mutant growth inhibition, active compounds read high
Experimental: Growth inhibition of yeast strains with defined genetic alterations is measured as a screen for potential anti-cancer activity. Selected strains with alterations in DNA damage repair or cell cycle control were exposed to compounds and growth inhibition was measured relative to vehicle treated controls. The strain used in this assay is rad18

| Compound | growth inhibition (at 1.2 µM) | growth inhibition (at 3.7 µM) | growth inhibition (at 11.0 µM) | growth inhibition (at 33.0 µM) | growth inhibition (at 100.0 µM) |
| --- | --- | --- | --- | --- | --- |
| CCN(CCCl)CCCCNc1c2ccccc2nc2ccc(OC)cc12 | 66% (inactive) | 80% (active) | 90% (active) | 94% (active) | 95% (active) |
| CO[C@H](/C(C)=C/C=C/C(C)=C/c1coc(C)n1)[C@H](C)[C@H]1C[C@@H](O)[C@@]2(C)O[C@H]2/C=C/[C@@H](C)[C@@H]2C[C@@H](CC(=O)O2)C[C@H]2O[C@@H]2C(=O)O1 | 0% (inactive) | -12% (inactive) | -14% (inactive) | 6% (inactive) | 92% (active) |
| C/C(=N\NC(N)=O)C(CN1CCOCC1)C(c1ccccc1)c1c(O)c2ccccc2oc1=O (stereo not given) | 2% (inactive) | 0% (inactive) | 6% (inactive) | 1% (inactive) | -7% (inactive) |
| CC[C@](O)(C(=O)O)c1cc2n(c(=O)c1CO)Cc1cc3ccccc3nc1-2 | 4% (inactive) | 29% (inactive) | 82% (active) | 93% (active) | 96% (active) |
| Cc1c2ccccc2cc2ccccc12 | 5% (inactive) | 25% (inactive) | 76% (active) | 98% (active) | 98% (active) |
| Br[Se]c1ccccn1 | 1% (inactive) | 65% (inactive) | 96% (active) | 98% (active) | 98% (active) |
| O=C1NC(=S)NC(=O)C1=Cc1ccc([N+](=O)[O-])o1 | 21% (inactive) | 16% (inactive) | 57% (inactive) | 83% (active) | 92% (active) |
| OC1(c2ccccc2)CC2CCC(C1)N2CCCC(O)(c1ccccc1)c1ccccc1 (stereo not given) | 0% (inactive) | -1% (inactive) | 4% (inactive) | 28% (inactive) | 57% (inactive) |
